Assays:
Type in all cases: functional
Plasmodium falciparum [1] = assay: GSK_TCMDC: Inhibition of Plasmodium falciparum 3D7 in whole red blood cells, using parasite LDH activity as an index of growth. Test compounds present at 2uM
Plasmodium falciparum [2] = assay: GSK_TCMDC: Inhibition of Plasmodium falciparum Dd2 in whole red blood cells, using parasite LDH activity as an index of growth. Test compounds present at 2uM
HepG2 = assay: GSK_TCMDC: Percent inhibition of human HepG2 cell line. Test compounds present at 10uM.

Row | SMILES | Inhibition (Plasmodium falciparum [1]) | Inhibition (Plasmodium falciparum [2]) | Inhibition (HepG2)
1 | Cc1c(CNCCCNc2cc(=O)c3ccccc3[nH]2)sc(C(F)F)c1Br.Cl | 98% | 29% | 0%
2 | FC(F)(F)c1ccc2[nH]c(-c3ccc(-c4cccc(CN5CCC(CCN6CCCCC6)CC5)c4)cc3)nc2c1.O=C(O)C(F)(F)F | 100% | 96% | 100%
3 | CCc1cn2c3c(cc(C(=O)N[C@@H](Cc4ccccc4)[C@H](O)CNCCOC)cc13)N(C)S(=O)(=O)CC2.O=CO | 98% | 56% | 7%
4 | O=C(C=Cc1ccc(Cl)c(Cl)c1)NCCCCCN1CCCC(CCCNC(=O)C2CC2c2ccccc2)C1 (stereo not given) | 85% | 5% | 48%
5 | CCN(CCCN1CCCCC1)c1cc(C)nc(Nc2ccc(C)cc2Cl)n1.O=C(O)C(F)(F)F | 93% | 25% | 44%
6 | CC(C)Cn1c(N)cc(=O)n(C)c1=O | 100% | 0% | 3%
7 | COc1ccccc1CCCN1C(=O)C(c2ccccc2)(c2ccccc2)N=C1N.O=C(O)C(F)(F)F | 99% | 99% | 49%
8 | CC(C)CCN1CCC(Oc2cccc(NC(=O)c3ccc(C(F)(F)F)cc3)c2)CC1.O=C(O)C(F)(F)F | 98% | 6% | 39%
9 | Clc1cccc(-c2nc(Nc3ccnc(-c4ccc(CN5CCOCC5)cc4)c3)c3ccccc3n2)c1 | 100% | 65% | 8%
10 | Cc1ccc(S(=O)(=O)N2CCCN(C(=O)c3cc(-c4ccccc4)[nH]n3)CC2)cc1 | 96% | 93% | 11%
